This is part of a sample that, as a whole, favours compounds with a hit. Of some 83,000 tested, about 20% had one in any assay.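 48-hour exposure, single concentration, 96-well plates; percent growth endpoint where 0 means no net growth. Active: below 10.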 The source made the active and inactive calls.
Tests used:
Experiment in all cases: NCI-60 one-dose screen, 48 h (100 = growth as untreated, 0 = no growth, -100 = all killed)
Details in all cases: 10 µM unless noted
HCT-15 colon = system: HCT-15 colon
HT29 colon = system: HT29 colon
SNB-75 CNS = system: SNB-75 CNS
SNB-19 CNS = system: SNB-19 CNS
U251 CNS = system: U251 CNS
PC-3 prostate = system: PC-3 prostate
SK-MEL-5 melanoma = system: SK-MEL-5 melanoma
UACC-62 melanoma = system: UACC-62 melanoma
LOX IMVI melanoma = system: LOX IMVI melanoma
SK-MEL-28 melanoma = system: SK-MEL-28 melanoma
SK-MEL-2 melanoma = system: SK-MEL-2 melanoma
EKVX NSCLC = system: EKVX NSCLC
SN12C renal = system: SN12C renal
UO-31 renal = system: UO-31 renal
TK-10 renal = system: TK-10 renal
ACHN renal = system: ACHN renal
CAKI-1 renal = system: CAKI-1 renal
A498 renal = system: A498 renal
CCRF-CEM leukemia = system: CCRF-CEM leukemia
MOLT-4 leukemia = system: MOLT-4 leukemia

Measured: growth

Cn1cc(-c2nc(N)nnc2-c2c[nH]c3ccccc23)c2cc(Br)ccc21
active: HT29 colon 5.93% | SNB-75 CNS 7.38% | PC-3 prostate 6.53% | A498 renal -12.1% | CCRF-CEM leukemia 7.57% | MOLT-4 leukemia 8.98%
inactive: HCT-15 colon 24.5% | SNB-19 CNS 27% | U251 CNS 23.1% | SK-MEL-5 melanoma 22.7% | UACC-62 melanoma 21% | LOX IMVI melanoma 24% | SK-MEL-28 melanoma 55.2% | SK-MEL-2 melanoma 19.5% | EKVX NSCLC 45.6% | SN12C renal 27.9% | UO-31 renal 33.5% | TK-10 renal 88.6% | ACHN renal 38.9% | CAKI-1 renal 25.2%

CC(=O)O[C@@H]1C(=O)N(c2cnccn2)[C@H]1c1ccccc1[N+](=O)[O-]
active: HT29 colon 2.42% | U251 CNS -3.35% | SK-MEL-5 melanoma -57.2% | LOX IMVI melanoma 6.26% | A498 renal -20.2%
inactive: HCT-15 colon 15.9% | SNB-75 CNS 21.5% | SNB-19 CNS 41.8% | PC-3 prostate 24.6% | UACC-62 melanoma 30% | SK-MEL-28 melanoma 57.1% | SK-MEL-2 melanoma 10.6% | EKVX NSCLC 58.7% | SN12C renal 16.5% | UO-31 renal 27.7% | TK-10 renal 79.3% | ACHN renal 21.1% | CAKI-1 renal 24.6% | CCRF-CEM leukemia 12.3% | MOLT-4 leukemia 16.4%

CCCn1cnc2c(c1=N)C(c1ccc(OC)cc1)c1sc3c(C)cccc3c1O2 (stereo not given)
active: HT29 colon 7.24% | PC-3 prostate 6.95% | A498 renal -21.4% | CCRF-CEM leukemia 3.52%
inactive: HCT-15 colon 14.6% | SNB-75 CNS 17.8% | SNB-19 CNS 24% | U251 CNS 20.6% | SK-MEL-5 melanoma 40.3% | UACC-62 melanoma 14.3% | LOX IMVI melanoma 25.1% | SK-MEL-28 melanoma 53.9% | SK-MEL-2 melanoma 36.9% | EKVX NSCLC 40.9% | SN12C renal 19% | UO-31 renal 27.2% | TK-10 renal 94.2% | ACHN renal 31.8% | CAKI-1 renal 25.8% | MOLT-4 leukemia 17%

COc1ccc2c(c1)c(-c1cc(N)n3nc(-c4cn(C)c5ccc(OC)cc45)cc3n1)cn2C
inactive: HCT-15 colon 29.8% | HT29 colon 75.6% | SNB-75 CNS 98.2% | SNB-19 CNS 107% | PC-3 prostate 88.7% | SK-MEL-5 melanoma 102% | UACC-62 melanoma 100% | LOX IMVI melanoma 105% | SK-MEL-28 melanoma 113% | SK-MEL-2 melanoma 133% | EKVX NSCLC 107% | SN12C renal 92.4% | UO-31 renal 93.3% | TK-10 renal 121% | ACHN renal 103% | CAKI-1 renal 96.7% | A498 renal 88.8% | MOLT-4 leukemia 56.1%
active: U251 CNS -30.9% | CCRF-CEM leukemia -8.54%

CCNC(=O)N1CCc2cc(OC)c(OCCc3ccc(OC)cc3)cc2C1c1ccc(OC)cc1C (stereo not given)
inactive: HCT-15 colon 10.8% | SNB-19 CNS 25.8% | U251 CNS 20.6% | PC-3 prostate 27.9% | UACC-62 melanoma 19.5% | SK-MEL-28 melanoma 46.7% | SK-MEL-2 melanoma 19% | EKVX NSCLC 45.5% | SN12C renal 30.2% | UO-31 renal 30% | TK-10 renal 38.1% | ACHN renal 26.9% | CAKI-1 renal 26.9% | CCRF-CEM leukemia 36.3% | MOLT-4 leukemia 21.2%
active: HT29 colon -0.449% | SNB-75 CNS 3.67% | SK-MEL-5 melanoma -1.62% | LOX IMVI melanoma 4% | A498 renal -11.1%

CS(=O)(=O)Nc1cc(-c2ccc3ncc(C#N)c(NCc4ccccc4O)c3c2)cnc1Cl
inactive: HT29 colon 15.5% | SNB-75 CNS 32.3% | SNB-19 CNS 11.9% | U251 CNS 13.6% | SN12C renal 17.1% | ACHN renal 12.4% | CCRF-CEM leukemia 19.9%
active: HCT-15 colon 8.71% | PC-3 prostate 9.68% | SK-MEL-5 melanoma -90.3% | UACC-62 melanoma -25.3% | LOX IMVI melanoma -34.5% | SK-MEL-28 melanoma 5.12% | SK-MEL-2 melanoma -38.3% | EKVX NSCLC 4.89% | UO-31 renal 3.5% | TK-10 renal -6.17% | CAKI-1 renal -1.29% | A498 renal -41% | MOLT-4 leukemia -0.509%

CCCn1cnc2c(c1=N)C(c1ccc(F)cc1)c1sc3c(C)cccc3c1O2 (stereo not given)
inactive: HCT-15 colon 18.5% | HT29 colon 57% | SNB-19 CNS 22.4% | U251 CNS 24.4% | PC-3 prostate 33.4% | SK-MEL-5 melanoma 24.8% | UACC-62 melanoma 27.7% | LOX IMVI melanoma 28.8% | SK-MEL-28 melanoma 45.1% | SK-MEL-2 melanoma 52.8% | EKVX NSCLC 37.1% | SN12C renal 61.9% | UO-31 renal 32.8% | TK-10 renal 70.9% | ACHN renal 35.5% | CAKI-1 renal 28.6% | MOLT-4 leukemia 40%
active: SNB-75 CNS -4.36% | A498 renal -19.9% | CCRF-CEM leukemia -3.84%

O=c1[nH]c(Sc2sc3ccc(Cl)cc3c2CBr)nc(=S)[nH]1
inactive: HCT-15 colon 21.2% | HT29 colon 91.4% | SNB-75 CNS 54% | SNB-19 CNS 60.7% | U251 CNS 38.7% | PC-3 prostate 26.4% | SK-MEL-5 melanoma 35.1% | LOX IMVI melanoma 25.9% | SK-MEL-28 melanoma 28.4% | EKVX NSCLC 40.2% | SN12C renal 41.8% | UO-31 renal 19.9% | TK-10 renal 46.2% | ACHN renal 26.7% | CAKI-1 renal 13.7% | CCRF-CEM leukemia 18% | MOLT-4 leukemia 17.5%
active: UACC-62 melanoma 1.82% | SK-MEL-2 melanoma 7.23% | A498 renal 5.73%

CC(=O)C1=C(C)NC(NN)=NC1c1cccc(Cl)c1 (stereo not given)
inactive: HCT-15 colon 102% | HT29 colon 111% | SNB-75 CNS 95.9% | SNB-19 CNS 103% | U251 CNS 95% | PC-3 prostate 96.9% | SK-MEL-5 melanoma 106% | UACC-62 melanoma 93.9% | LOX IMVI melanoma 111% | SK-MEL-28 melanoma 106% | SK-MEL-2 melanoma 112% | EKVX NSCLC 96.4% | SN12C renal 98.2% | UO-31 renal 85.9% | TK-10 renal 152% | ACHN renal 99.4% | CAKI-1 renal 91% | A498 renal 93.2% | CCRF-CEM leukemia 97% | MOLT-4 leukemia 96.8%

O=C(c1ccc(O)cc1)[C@@H]1CN[C@@]2(C(=O)Nc3ccccc32)[C@H]1c1ccc(F)cc1
inactive: HCT-15 colon 94.8% | HT29 colon 110% | SNB-75 CNS 103% | SNB-19 CNS 92.8% | U251 CNS 102% | PC-3 prostate 88.8% | SK-MEL-5 melanoma 101% | UACC-62 melanoma 86% | LOX IMVI melanoma 110% | SK-MEL-28 melanoma 105% | SK-MEL-2 melanoma 104% | EKVX NSCLC 91.9% | SN12C renal 98.6% | UO-31 renal 77.3% | TK-10 renal 123% | ACHN renal 94.5% | CAKI-1 renal 106% | A498 renal 112% | CCRF-CEM leukemia 99.2% | MOLT-4 leukemia 90.5%

CC(=O)c1nnn(-c2c(C(=O)n3nc(C)cc3C)sc(=S)n2-c2ccccc2)c1C
inactive: HCT-15 colon 101% | HT29 colon 114% | SNB-75 CNS 98.4% | SNB-19 CNS 99.1% | U251 CNS 109% | PC-3 prostate 98.2% | SK-MEL-5 melanoma 100% | UACC-62 melanoma 86.2% | LOX IMVI melanoma 98.8% | SK-MEL-28 melanoma 112% | SK-MEL-2 melanoma 108% | EKVX NSCLC 90.7% | SN12C renal 103% | UO-31 renal 79.8% | TK-10 renal 138% | ACHN renal 102% | CAKI-1 renal 91.8% | A498 renal 94.9% | CCRF-CEM leukemia 101% | MOLT-4 leukemia 94.9%

NC(=O)c1cccc(C#CCNC[C@H]2C[C@@H](n3ccc4c(Cl)ncnc43)[C@H](O)[C@@H]2O)c1
inactive: HCT-15 colon 107% | HT29 colon 105% | SNB-75 CNS 87.7% | SNB-19 CNS 102% | U251 CNS 100% | PC-3 prostate 102% | SK-MEL-5 melanoma 101% | UACC-62 melanoma 96.1% | LOX IMVI melanoma 101% | SK-MEL-28 melanoma 102% | SK-MEL-2 melanoma 104% | EKVX NSCLC 106% | SN12C renal 99.5% | UO-31 renal 92.4% | TK-10 renal 97.3% | ACHN renal 106% | CAKI-1 renal 94.4% | A498 renal 94.7% | CCRF-CEM leukemia 102% | MOLT-4 leukemia 114%

C=CCn1c(SCC(=O)Nc2ccc(C(=O)/C=C/c3ccc(C)cc3)cc2)nnc1-c1c[nH]c2ccccc12
inactive: HCT-15 colon 71.5% | HT29 colon 101% | SNB-75 CNS 97.4% | SNB-19 CNS 87.5% | U251 CNS 92.2% | PC-3 prostate 66.5% | SK-MEL-5 melanoma 69.2% | UACC-62 melanoma 67.9% | LOX IMVI melanoma 20.9% | SK-MEL-28 melanoma 96% | SK-MEL-2 melanoma 97.3% | EKVX NSCLC 61.9% | SN12C renal 83.6% | UO-31 renal 54.2% | TK-10 renal 114% | ACHN renal 83.4% | CAKI-1 renal 85.4% | A498 renal 95.1% | CCRF-CEM leukemia 83.1% | MOLT-4 leukemia 60.7%

COc1ccc(Cn2cc3c(c2-c2cc(OC)c(OC)c(OC)c2)CCc2c(CN4CCCC4)noc2-3)cc1
inactive: HCT-15 colon 21.1% | SNB-19 CNS 22% | U251 CNS 22.4% | PC-3 prostate 29% | SK-MEL-5 melanoma 20.7% | UACC-62 melanoma 15.8% | LOX IMVI melanoma 34.6% | SK-MEL-28 melanoma 60.9% | SK-MEL-2 melanoma 57.1% | EKVX NSCLC 38.1% | SN12C renal 36.6% | UO-31 renal 35.9% | TK-10 renal 69.6% | ACHN renal 45.7% | CAKI-1 renal 35.9% | CCRF-CEM leukemia 16.3% | MOLT-4 leukemia 18.3%
active: HT29 colon 8.73% | SNB-75 CNS -2.12% | A498 renal -1.61%

Cc1cccc2c3c(sc12)C(c1ccc(Cl)cc1)c1c(nc(CC(=O)Nc2ccccc2)[nH]c1=O)O3 (stereo not given)
inactive: HCT-15 colon 47.5% | HT29 colon 73.6% | SNB-75 CNS 30.8% | SNB-19 CNS 64.5% | U251 CNS 54.2% | PC-3 prostate 43.3% | SK-MEL-5 melanoma 91.7% | UACC-62 melanoma 27% | LOX IMVI melanoma 56.1% | SK-MEL-28 melanoma 56.5% | SK-MEL-2 melanoma 68.4% | EKVX NSCLC 63.7% | SN12C renal 71.9% | UO-31 renal 50.9% | TK-10 renal 132% | ACHN renal 47.3% | CAKI-1 renal 41.1% | A498 renal 41.5% | CCRF-CEM leukemia 59% | MOLT-4 leukemia 83.4%

— PubChem BioAssay (NCI)
